Assay results reported in PubChem BioAssay AID1259312 (Keith Lab, Institute of Cancer Science, University of …, 2017).
Values joined by “and” are separate entries in the source; they are usually repeats but may differ in a detail not shown here. Equal values may be shown once. Hit rate of the full screen: of about 4,500 compounds, about 200 (4.4%) were called active.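 The calls were made as follows: active = cell survival measured by absorbance rises more than 2.5-fold over infected cells without compound; inactive = the rest.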 The sample as a whole holds a higher share of actives than the screen did. A structure can be active in one record and inactive in another.

Test: survival after telomere uncapping, modulators, primary screen, cell-based (AID 1259312);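 also: virus expresses mutant telomerase RNA that uncaps telomeres and kills cells; compound added 2 days after infection so exposure lasts 3 days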
Conditions: HCT116 + Ad-hTR-mut, MTT, 5 d; at 10 µM, stronger effect = higher value

Compound | fold change
O=S(=O)(Nc1cccc2ccccc12)N1CCCCC1 | -1.29 (inactive)
OCc1ccccc1O[C@@H]1O[C@H](CO)[C@@H](O)[C@H](O)[C@H]1O | 1.37 (inactive)
Cc1c(Br)c([N+](=O)[O-])nn1CC(=O)O | 1.12 (inactive)
Cc1ccc(-c2nc(CSc3nccc(N)n3)cs2)cc1 | -2.25 (inactive)
OCC1(O)OC[C@H](O)[C@@H](O)[C@@H]1O (stereo not given in full) | 2.95 (active)
CCCCc1ccc(C2C(C#N)=C(N)OC3=C2C(=O)CC(C)(C)C3)s1 (stereo not given) | 2.3 (inactive)
CN(C)c1nc(N)nc(CN(C)S(=O)(=O)c2ccccc2)n1 | -1.09 (inactive)
CCOC(=O)C1=C(C)OC(N)=C(C#N)C1c1cccs1 (stereo not given) | 2.09 (inactive)
Cc1ccn(-c2ccc([N+](=O)[O-])cc2)n1 | -1.59 (inactive)
CCCc1cc(=O)oc2cc(O)cc(O)c12 | 1.04 (inactive)
S=c1[nH]nc(-c2cccs2)n1-c1ccccc1 | -1.22 (inactive)
O=S(=O)(NCc1cccnc1)c1cc(Cl)ccc1Cl | 3.37 (active)
CCCCCCCNC(=O)c1ccco1 | 1.1 (inactive)
Cn1cc(/C=C2\C(=O)NC(=S)N(c3ccc(Br)cc3)C2=O)c2ccccc21 | -1.42 (inactive)
CC(C(=O)Nn1cnnc1)N1C(=O)c2ccccc2C1=O (stereo not given) | -8.91 (inactive)
Oc1ccc(Br)cc1C=Nc1cc(Cl)ccc1Cl | inactive
O=C(Cc1cccs1)NCCN1CCOCC1 | -1.05 (inactive)
Nc1cccc(S(=O)(=O)N2CCCC2)c1 | -1.08 (inactive)
c1ccc(CCn2c(-c3ccccc3)csc2=Nc2ccccc2)cc1 | -2.95 (inactive)
CCCN1CC=C2C(C#N)=C(N)C(C#N)(C#N)[C@H](c3ccsc3)[C@H]2C1 | 2.9 (active)
Cc1ccc(C(c2c(C)[nH]n(-c3ccccc3)c2=O)c2c(C)[nH]n(-c3ccccc3)c2=O)o1 | 1.83 (inactive)
FC(c1nc2ccccc2[nH]1)C(F)(F)F (stereo not given) | 2.19 (inactive)
CCCc1nnc(NC(=O)c2ccoc2C)s1 | -1.3 (inactive)
CCCCCCCCCCCCCCC(CC(=O)O)C(=O)O (stereo not given) | 2.88 (active)
CCOC(=O)CN(C1=NS(=O)(=O)c2ccccc21)c1ccccc1 | 1.02 (inactive)

Compound | fold change
CCOC(=O)CC[C@@H](C)[C@H]1CC[C@H]2[C@@H]3[C@H](O)C[C@@H]4C[C@H](O)CC[C@]4(C)[C@H]3C[C@H](O)[C@]12C | -1.19 (inactive)
N#CC1=C(N)C(C#N)(C#N)C2=CCCC2C12CCCCC2 (stereo not given) | 2.06 (inactive)
O=[N+]([O-])c1ccc(Cl)c(S(=O)(=O)N2CCOCC2)c1 | 3.45 (active)
O=S(=O)(NCc1ccc2c(c1)OCO2)c1ccc2oc3ccccc3c2c1 | 1.03 (inactive)
CC12CC3CC(C)(C1)CC(CC(=O)NCC14CC5CC(CC(C5)C1)C4)(C3)C2 | 3.05 (active)
CN=C1S/C(=C/c2ccc(C)o2)C(=O)N1C | -1.34 (inactive)
CCCCc1ccc(-c2csc(N)c2C#N)cc1 | -1.78 (inactive)
O=C(O)C(C(=O)O)C1C=CCC1 (stereo not given) | 1.13 (inactive)
CSC(=Nc1ccc(C)c(C)c1)NC#N | 3.26 (active)
O=C(c1ccc2[nH]c(=O)oc2c1)c1ccc2[nH]c(=O)oc2c1 | 1.41 (inactive)
CC(C)NC(=O)CC(=O)NN=C1CCCC1 | 1.85 (inactive)
O=S(=O)(c1ccccc1)N1CCN(c2ccccc2)CC1 | -1.03 (inactive)
CCN(C(=O)c1sc(NC(=O)CCl)c(C#N)c1C)C1CCCCC1 | -1.18 (inactive)
O=C(Cc1cccs1)NC1CCCC1 | -3.03 (inactive)
CN(C)c1ccc(/C=C2/SC(=S)NC2=O)cc1 | 2.2 (inactive)
O=C(O)C1CCS(=O)(=O)C1 (stereo not given) | 2.36 (inactive)
O=[N+]([O-])c1ccc(Cl)cc1NCc1ccco1 | -1.31 (inactive)
c1ccc(-c2nc(Sc3nc(-c4ccccc4)nc4ccccc34)c3ccccc3n2)cc1 | -1.53 (inactive)
CN1CCN(c2nc3ccccc3nc2N2CCN(C)CC2)CC1 | 2.65 (active)
O=C(O)CCCc1c[nH]c2ccccc12 | 3.42 (active) and -1.18 (inactive)
c1ccc(-c2nc(-c3ccccn3)nc(-c3ccccn3)n2)nc1 | 3.31 (active)
ClC(Cl)(Cl)C(c1ccc(Br)cc1)c1ccc(Br)cc1 | 3.49 (active)
O=c1[nH]c(/C=C/c2ccc(Br)cc2)nc(O)c1[N+](=O)[O-] | 2.47 (inactive)
CCCCCCC1(C)OCO/C1=C\C[N+](C)(C)C (stereo not given) | -1.62 (inactive)
O=C(O)C1OC(O)C(O)C(O)C1O (stereo not given) | -2.05 (inactive)

Compound | fold change
Cn1c(=O)oc2ccc(S(=O)(=O)Nc3ccc4c(c3)CCN4S(C)(=O)=O)cc21 | -1.03 (inactive)
CCS(=O)(=O)c1ccsc1S(=O)(=O)CC | -1.28 (inactive)
COC(=O)/C(C#N)=C/c1cc(C)sc1C | 1.01 (inactive)
N#CC1=C(N)n2c(s/c(=C\c3ccc(O)cc3)c2=O)=C(C#N)C1c1ccc(O)cc1 (stereo not given) | -3 (inactive)
C=C(C)n1c(=O)[nH]c2ccccc21 | 1.29 (inactive)
N#Cc1c(C(F)(F)F)cc(-c2cccs2)[nH]c1=S | 4.58 (active)
Nc1nnc(SCc2ccc(Cl)cc2Cl)s1 | 1.92 (inactive)
CS(=O)(=O)Nc1ccc2c3c(cccc13)CC2 | 2.67 (active)
C#CCN1C(=O)S/C(=C\c2ccc(N3CCCC3)cc2)C1=O | -1.24 (inactive)
N[C@@H](CSCC(=O)O)C(=O)O | 2.87 (active)
Cc1[nH]nc2c1C1(C(=O)Nc3cc(Br)ccc31)C(C#N)=C(N)O2 (stereo not given) | 3.96 (active)
COc1ccc(-c2coc3ccc(OC4OC(COC(C)=O)C(OC(C)=O)C(OC(C)=O)C4OC(C)=O)c(OC(C)=O)c3c2=O)cc1 (stereo not given) | -1.42 (inactive)
OCCOc1c(Cl)cc(Cl)c2cccnc12 | -1.42 (inactive)
CCOC(=O)c1cnn2cc(-c3[nH]ncc3[N+](=O)[O-])cnc12 | -1.64 (inactive)
Cc1cc(NS(=O)(=O)c2ccc(N)cc2)no1 | -1.35 (inactive)
Cc1ccc(-c2nn(CN3CCC(c4ccccc4)C3)c(=S)n2-c2ccccc2)cc1 (stereo not given) | -1.2 (inactive)
O=C1CC(c2ccccc2)CC2=C1C(c1ccc(-c3ccccc3)cc1)Nc1ccccc1N2 (stereo not given) | 1.1 (inactive)
OCC1OC(OC2OC(CO)C(O)C(O)C2O)C(O)C(O)C1O (stereo not given) | -1.63 (inactive)
O=C(Nc1ccccc1)Nc1ccc2c(c1)OCCO2 | -1.3 (inactive)
O=C(O)/C=C/c1ccc(F)c(Br)c1 | -1.15 (inactive)
Cc1c(C(C)C)c(=O)n(-c2ccc(S(=O)(=O)NC3CC3)cc2)n1C | -2.25 (inactive)
CC(=O)[C@H]1CC[C@H]2[C@@H]3CCC4=CC(=O)CC[C@]4(C)[C@H]3CC[C@]12C | 1.4 (inactive)
Cc1cc(C)nc(Sc2ccc3nsnc3c2[N+](=O)[O-])n1 | 2.01 (inactive)
O/N=C(\c1ccccc1)C(O)c1ccccc1 (stereo not given) | -1.85 (inactive)
O=[N+]([O-])c1cc(Br)cc(C=NCCCCCCN=Cc2cc(Br)cc([N+](=O)[O-])c2O)c1O | inactive

Compound | fold change
CCOC(=O)C1CCN(C(=O)C(=O)N2CCC(C(=O)OCC)CC2)CC1 | -1.3 (inactive)
Clc1nc2ccccc2cc1C=Nc1ccc(Br)cc1 | 3.97 (active)
CCOC(=O)c1c(NC(=O)C23CC4CC(CC(C4)C2)C3)sc2c1CCN(C(=O)OCC)C2 | -1.15 (inactive)
COc1ccc(-c2nn(CN3CCN(C(c4ccccc4)c4ccccc4)CC3)c(=S)n2C)cc1 | -1.05 (inactive)
O=S(=O)(NCc1cccnc1)c1cccs1 | -1.29 (inactive)
Oc1ccc2ccccc2c1N=Nc1ccccc1 | inactive
O=C(O)CCc1cn(CCC(=O)O)cn1 | 3 (active)
NCCCNc1ccc(Cl)cc1[N+](=O)[O-] | -1.5 (inactive)
CC(C)N1CC=C2C(C#N)=C(N)C(C#N)(C#N)C(c3ccc(F)cc3)[C@H]2C1 (stereo not given in full) | 3.68 (active)
C=CCn1c(COc2ccccc2)n[nH]c1=S | 1.52 (inactive)
CC1=C/C(=C(\c2cc(C)c(O)cc2C)c2ccccc2S(=O)(=O)O)C(C)=CC1=O | inactive
CCOC(=O)C1CCN(C(=O)CC(C)C)CC1 | -1.61 (inactive)
COc1ccc(OC)c(/C=C/c2[nH]c(=O)[nH]c(=O)c2[N+](=O)[O-])c1 | 1.29 (inactive)
CCc1nnc(NC(=O)CN(C)CCC#N)s1 | -1.46 (inactive)
Cn1nc(C(F)(F)F)cc1C(=O)O | -1.06 (inactive)
OC[C@@H]1OC(O)[C@@H](O)[C@H](O)[C@H]1O[C@H]1O[C@H](CO)[C@@H](O)[C@H](O)[C@H]1O (stereo not given in full) | 3.84 (active)
O=C(O)C1=NN(c2ccc(S(=O)(=O)O)cc2)C(=O)C1 | 1.74 (inactive)
CCOC(=O)Cc1csc(N)n1 | 1.75 (inactive)
CC12CCC(=O)C=C1CCC1C2CCC2(C)C1CC[C@@]21OCOC12COCO2 (stereo not given in full) | 3.17 (active)
CN(C)c1ccc(/C=C2\C(=O)ON=C2c2cccc(I)c2)cc1 | -1.18 (inactive)
C1=CN(c2ccccc2)C(C=NCc2ccccc2)=CS1 | 3.25 (active)
O=[N+]([O-])c1ccc(OC2OC(CO)C(O)C(O)C2O)cc1 (stereo not given) | 1.11 (inactive)
CCCCC(CC)C(=O)N(CC#N)CC#N (stereo not given) | -1.13 (inactive)
COC(=O)C1=c2s/c(=C/c3ccncc3)c(=O)n2C(c2ccncc2)C(C#N)=C1N (stereo not given) | 1.32 (inactive)
C=CCN(CC=C)C(=O)Cc1cccs1 | -1.46 (inactive)
